The values below come from PubChem BioAssay (NCI).

Assay in all cases: NCI-60 one-dose screen, 48 h (100 = growth as untreated, 0 = no growth, -100 = all killed)
For one experiment, the system named is RPMI-8226 leukemia. Conditions: 10 µM unless noted.
The subject of another experiment is OVCAR-8 ovarian. Conditions: 10 µM unless noted.
A further experiment concerns OVCAR-5 ovarian. Conditions: 10 µM unless noted.
The subject of another experiment is OVCAR-4 ovarian. Conditions: 10 µM unless noted.
In another experiment the test system is SK-OV-3 ovarian. To be noted: 10 µM unless noted.
In another experiment the test system is IGROV1 ovarian. Conditions: 10 µM unless noted.
For the next experiment, the system named is OVCAR-3 ovarian. Conditions: 10 µM unless noted.
In a further experiment the test system is HS 578T breast. To be noted: 10 µM unless noted.
The subject of a further experiment is NCI/ADR-RES ovarian. Conditions: 10 µM unless noted.
Another experiment has as its system T-47D breast. To be noted: 10 µM unless noted.
The next experiment concerns BT-549 breast. Conditions: 10 µM unless noted.
The next experiment relates to MDA-MB-435 melanoma. Conditions: 10 µM unless noted.
In another experiment the test system is SW-620 colon. To be noted: 10 µM unless noted.
The test system of a further experiment is MCF7 breast. Conditions: 10 µM.
A further experiment relates to HCT-116 colon. Conditions: 10 µM unless noted.
In the next experiment the test system is HCC-2998 colon. Conditions: 10 µM unless noted.
Another experiment concerns KM12 colon. To be noted: 10 µM unless noted.

About 83,000 compounds went through this panel and 20% of them were active in at least one assay; those are over-represented in the sample as a whole.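 Percent growth is the endpoint: 0 to 100 indicates growth inhibition (40 means 60% inhibition), 0 means no net growth, and negative values indicate cell death.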 Values without a mark were called inactive. The source made the active and inactive calls. How the source made its calls: active means growth percent below 10; inactive means the rest.

For the molecule `COc1ccc(-c2nocc2-c2cccs2)cc1`, the growth in the experiment on RPMI-8226 leukemia is 124%; with OVCAR-8 ovarian, 110%; in the experiment with OVCAR-5 ovarian it was 88.9%; with OVCAR-4 ovarian, 99%; with SK-OV-3 ovarian it was 105%; with IGROV1 ovarian, 102%. Also, the growth was 108% in the experiment on OVCAR-3 ovarian; 91.1% with HS 578T breast; 110% in the experiment on NCI/ADR-RES ovarian; 75.7% with T-47D breast; 105% with BT-549 breast; 101% in the experiment with MDA-MB-435 melanoma. For the same molecule, the growth in the experiment with SW-620 colon was 99.4%; in the experiment on MCF7 breast it was 97.3%; in the experiment on HCT-116 colon it was 103%; in the experiment on HCC-2998 colon, 118%; in the experiment with KM12 colon it was 104%.

For the molecule `O=C(O)c1cn(C2CC2)c2cc(N3CCN(C(=O)C[n+]4ccccc4)CC3)c(F)cc2c1=O`, the growth was 106% with RPMI-8226 leukemia; 105% in the experiment with OVCAR-8 ovarian; 104% in the experiment on OVCAR-5 ovarian; 89.4% in the experiment with OVCAR-4 ovarian; 110% in the experiment on SK-OV-3 ovarian; 109% in the experiment with IGROV1 ovarian. The growth is 107% in the experiment with OVCAR-3 ovarian; 99.3% in the experiment with HS 578T breast; 105% with NCI/ADR-RES ovarian; 94.2% in the experiment on T-47D breast; 102% in the experiment with BT-549 breast; 99.9% with MDA-MB-435 melanoma. In addition, the growth in the experiment with SW-620 colon is 105%; in the experiment on MCF7 breast, 101%; in the experiment on HCT-116 colon it was 99.3%; in the experiment on HCC-2998 colon, 106%; with KM12 colon, 103%.

For the molecule `COc1cc2nc(-c3cnc(N(C)C)nc3)nc(NC3CCN(Cc4ccccc4)CC3)c2cc1OC`, the growth is -50.5% (active) in the experiment on RPMI-8226 leukemia; -42.9% (active) with OVCAR-8 ovarian; -94.8% (active) in the experiment with OVCAR-5 ovarian; -93.5% (active) in the experiment on OVCAR-4 ovarian; -68% (active) in the experiment with SK-OV-3 ovarian; -76.4% (active) in the experiment on IGROV1 ovarian. Also, the growth is -85.1% (active) with OVCAR-3 ovarian; -47% (active) in the experiment with HS 578T breast; -54.1% (active) in the experiment with NCI/ADR-RES ovarian; -46.6% (active) in the experiment on T-47D breast; -1.66% (active) with BT-549 breast; -83.6% (active) in the experiment on MDA-MB-435 melanoma. Further, the growth is -56.3% (active) with SW-620 colon; -65.5% (active) in the experiment on MCF7 breast; -80.6% (active) with HCT-116 colon; -92.7% (active) in the experiment on HCC-2998 colon; -60.9% (active) in the experiment on KM12 colon.

On to `CN1CCN(Cc2ccc(NC(=O)c3cncc(C#Cc4nc(N)nc5[nH]ncc45)c3)cc2C(F)(F)F)CC1`, for which the growth in the experiment with RPMI-8226 leukemia was 55.2%; in the experiment on OVCAR-8 ovarian, 100%; with OVCAR-5 ovarian, 108%; with OVCAR-4 ovarian, 88.8%; with SK-OV-3 ovarian it was 122%; in the experiment with IGROV1 ovarian it was 109%. Further, the growth is 66.5% in the experiment on OVCAR-3 ovarian; 99.1% with HS 578T breast; 114% in the experiment with NCI/ADR-RES ovarian; 93.5% with T-47D breast; 82.9% with BT-549 breast; 81.5% in the experiment with MDA-MB-435 melanoma. The growth in the experiment with SW-620 colon was 28%; in the experiment with MCF7 breast, 69.1%; in the experiment with HCT-116 colon, 49.1%; with HCC-2998 colon, 133%; in the experiment on KM12 colon, 81.9%.

Regarding `Cn1c(=O)n(C)c2cc(CNCCNc3ccnc4cc(Cl)ccc34)ccc21`, the growth in the experiment with RPMI-8226 leukemia was 34.1%; in the experiment with OVCAR-8 ovarian, 66.6%; in the experiment on OVCAR-5 ovarian, 76.7%; in the experiment on OVCAR-4 ovarian, 81.5%; with SK-OV-3 ovarian, 86.2%; in the experiment on IGROV1 ovarian, 98.8%. Further, the growth with OVCAR-3 ovarian was 89.3%; with HS 578T breast, 77.6%; in the experiment with NCI/ADR-RES ovarian, 80.3%; in the experiment with T-47D breast, 82.4%; in the experiment on BT-549 breast, 90.8%; in the experiment on MDA-MB-435 melanoma, 38.7%. The growth is 23.1% with SW-620 colon; 74.2% with MCF7 breast; 28.1% in the experiment on HCT-116 colon; 27.4% in the experiment on HCC-2998 colon; 54.5% with KM12 colon.

On to `O=S(=O)(c1ccc(NC(=S)NC23CC4CC(CC(C4)C2)C3)cc1)N1CCCCC1`, for which the growth was -11.6% (active) in the experiment on RPMI-8226 leukemia; 82.9% with OVCAR-8 ovarian; 94.4% in the experiment with OVCAR-5 ovarian; 86.4% with OVCAR-4 ovarian; 106% in the experiment on SK-OV-3 ovarian; 94.3% in the experiment on IGROV1 ovarian. Moreover, the growth in the experiment with OVCAR-3 ovarian is 5.73% (active); with HS 578T breast it was 88.8%; in the experiment with NCI/ADR-RES ovarian it was 88.2%; in the experiment on T-47D breast, 90.5%; in the experiment on BT-549 breast it was 93.8%; in the experiment on MDA-MB-435 melanoma, 96%. Also, the growth with SW-620 colon is 55.8%; with MCF7 breast, 94.2%; in the experiment on HCT-116 colon, 50.5%; in the experiment on HCC-2998 colon it was 114%; in the experiment on KM12 colon, 24.7%.

On to `Cc1nc2ccccc2c(/C=C/c2ccc(F)cc2)c1C(N)=O`, for which the growth with RPMI-8226 leukemia is 96.1%; in the experiment on OVCAR-8 ovarian, 104%; in the experiment on OVCAR-5 ovarian it was 105%; in the experiment on OVCAR-4 ovarian it was 95.5%; in the experiment on SK-OV-3 ovarian it was 105%; with IGROV1 ovarian, 97.4%. The growth with OVCAR-3 ovarian was 107%; in the experiment on HS 578T breast, 106%; with NCI/ADR-RES ovarian, 111%; in the experiment on T-47D breast, 90.8%; with BT-549 breast, 97.4%; in the experiment on MDA-MB-435 melanoma, 107%. Moreover, the growth in the experiment on SW-620 colon is 105%; with MCF7 breast it was 69.7%; in the experiment on HCT-116 colon it was 98.3%; in the experiment on HCC-2998 colon, 128%; with KM12 colon, 101%.

Take `Cc1cc(Nc2ccc(OCc3ccccc3)cc2)nc2cc(O)ccc12`: the growth was 6.65% (active) in the experiment with RPMI-8226 leukemia; 57.1% in the experiment on OVCAR-8 ovarian; 84.3% in the experiment with OVCAR-5 ovarian; 44.5% in the experiment with OVCAR-4 ovarian; 86.9% in the experiment with SK-OV-3 ovarian; 60.5% in the experiment on IGROV1 ovarian. For the same molecule, the growth in the experiment with OVCAR-3 ovarian is 41.3%; in the experiment on HS 578T breast it was 106%; in the experiment with NCI/ADR-RES ovarian, 75.7%; in the experiment with T-47D breast, 69.8%; in the experiment on BT-549 breast, 69.7%; in the experiment on MDA-MB-435 melanoma, 65.6%. For the same molecule, the growth in the experiment with SW-620 colon is 11%; with MCF7 breast, 39.3%; with HCT-116 colon, 30.6%; with HCC-2998 colon it was -34% (active); in the experiment on KM12 colon it was 45.6%.

On to `CCOc1c(Br)cc(C2C(C(=O)OC)=CN(C)C=C2C(=O)OC)cc1OC`, for which the growth in the experiment on RPMI-8226 leukemia is 7.41% (active); with OVCAR-8 ovarian it was 85.8%; with OVCAR-5 ovarian, 83.9%; with OVCAR-4 ovarian, 72.9%; in the experiment on SK-OV-3 ovarian, 87.5%; in the experiment on IGROV1 ovarian, 67.7%. The growth was 83.3% in the experiment on OVCAR-3 ovarian; 75.8% with HS 578T breast; 71% in the experiment on NCI/ADR-RES ovarian; 57.2% with T-47D breast; 78.1% with BT-549 breast; 47.3% with MDA-MB-435 melanoma. Besides, the growth with SW-620 colon was 58%; with MCF7 breast it was 35.9%; with HCT-116 colon it was 59%; with HCC-2998 colon, -77.5% (active); in the experiment on KM12 colon it was 61.9%.
